# According to the supplement of paper PMC8728848:
# The full list was thinned out, with the strongest signals kept by preference.
# B1: Vd7LysM (Verticillium dahliae) (protein)
# chain: RRGPEPKYPPAAGTSSYCSYWVDYEGDKSCSRVLEDNVVVLKDFARWNPTVGADCSGIKAGNSYCVEAFGEPEPIEVTTTTRAATTTTQPTATTTTFANGIATPQPTQSGMVTNCNKFHWIAEGVSCSQVISFQKITLADFVKWNPSVKSDCSGMWAGVNVCVGVVGSSTDTAKPTTTAPSNGVVTPQPTQPSMVTNCNKFHWIAKGVTCQQVISYQKISLADFVKWNPSVLSDCSGMWAEVQVCVGVIGSTPTTLATTTTTAGNGVSTPLPTQPGMVTNCAKFHWVAKGVTCNQIYSFQKITLEQFVSYNPTVKSDCSGMQAEVQVCVGLIAGTTPTTTRPPTTTAPGNGVSTPQPTQPGMVTNCAKFHWVAKGVTCNQIYSFQKITLEQFVSFNPTVKSDCTGMQAEVNVCVGLIGGNPTPTQTGNGIATPTPIQPGMVSNCKKFHWIAQGVTCQQVISFQKITLADFVKWNTGVGSDCRTMWAETNVCVGV
# Legend:
# Test in all cases: glycan array binding signal (z-score within array); higher = stronger binding
# Conditions in all cases: glycan notation: IUPAC condensed, linker removed
# [1] = molecular target: Fuc(a1-2)Gal(b1-3)GalNAc(a1-3)[Fuc(a1-2)]Gal(b1-4)GlcNAc
# Procedure, shortened: (§1)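 Columns mapping to the same glycan were averaged after glycan names were converted to IUPAC-condensed notation. The data come from 3228 arrays in the Consortium for Functional Glycomics database, limited to those with an available protein sequence. Binding is reported as a within-array Z-score averaged across arrays of one protein sequence and across linkers.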
# [2] = molecular target: Fuc(a1-2)Gal(b1-3)GlcNAc(b1-3)[Gal(b1-4)GlcNAc(b1-6)]Gal(b1-4)Glc
# Procedure, shortened: as §1
# [3] = molecular target: Fuc(a1-2)Gal(b1-3)[Fuc(a1-4)]GlcNAc(b1-3)[Gal(b1-4)GlcNAc(b1-6)]Gal(b1-4)Glc
# Procedure, shortened: as §1
# Fuc(a1-2)Gal(b1-4)Glc6S = molecular target: Fuc(a1-2)Gal(b1-4)Glc6S
# Procedure, shortened: as §1
# [4] = molecular target: Fuc(a1-2)Gal(b1-4)GlcNAc(b1-2)Man(a1-3)[Fuc(a1-2)Gal(b1-4)GlcNAc(b1-2)Man(a1-6)]Man(b1-4)GlcNAc(b1-4)GlcNAc
# Procedure, shortened: as §1
# [5] = molecular target: Fuc(a1-2)Gal(b1-4)GlcNAc(b1-2)[Fuc(a1-2)Gal(b1-4)GlcNAc(b1-4)]Man(a1-3)[Fuc(a1-2)Gal(b1-4)GlcNAc(b1-2)Man(a1-6)]Man(b1-4)GlcNAc(b1-4)GlcNAc
# Procedure, shortened: as §1
# [6] = molecular target: Fuc(a1-2)Gal(b1-4)GlcNAc(b1-3)Gal(b1-4)GlcNAc(b1-2)Man(a1-3)[Fuc(a1-2)Gal(b1-4)GlcNAc(b1-3)Gal(b1-4)GlcNAc(b1-2)Man(a1-6)]Man(b1-4)GlcNAc(b1-4)GlcNAc
# Procedure, shortened: as §1
# [7] = molecular target: Fuc(a1-2)Gal(b1-4)GlcNAc(b1-3)Gal(b1-4)GlcNAc(b1-3)Gal(b1-4)GlcNAc
# Procedure, shortened: as §1
# [8] = molecular target: Fuc(a1-2)Gal(b1-4)GlcNAc(b1-6)GalNAc
# Procedure, shortened: as §1
# [9] = molecular target: Fuc(a1-2)[GalNAc(a1-3)]Gal(b1-4)GlcNAc(b1-3)Gal(b1-4)GlcNAc
# Procedure, shortened: as §1
# [10] = molecular target: Fuc(a1-2)[GalNAc(b1-3)]Gal
# Procedure, shortened: as §1
# [11] = molecular target: Fuc(a1-3)[Gal(b1-4)]Glc6S
# Procedure, shortened: as §1
# [12] = molecular target: Fuc(a1-3)[Gal(b1-4)]GlcNAc
# Procedure, shortened: as §1
# [13] = molecular target: Fuc(a1-3)[Gal3S(b1-4)]GlcNAc6S
# Procedure, shortened: as §1
# [14] = molecular target: Gal(a1-3)[Gal(a1-4)]Gal(b1-4)GlcNAc
# Procedure, shortened: as §1
# Gal(a1-4)Gal(b1-4)Glc = molecular target: Gal(a1-4)Gal(b1-4)Glc
# Procedure, shortened: as §1
# Gal(a1-4)GlcNAc = molecular target: Gal(a1-4)GlcNAc
# Procedure, shortened: as §1
# Gal(a1-6)Glc = molecular target: Gal(a1-6)Glc
# Procedure, shortened: as §1
# [15] = molecular target: Gal(b1-3)GalNAc(b1-4)Gal(b1-4)Glc
# Procedure, shortened: as §1
# Gal(b1-3)GlcNAc = molecular target: Gal(b1-3)GlcNAc
# Procedure, shortened: as §1
# [16] = molecular target: Gal(b1-3)[Fuc(a1-4)]GlcNAc
# Procedure, shortened: as §1
# [17] = molecular target: Gal(b1-3)[Fuc(a1-4)]GlcNAc(b1-3)Gal(b1-3)[Fuc(a1-4)]GlcNAc
# Procedure, shortened: as §1
# [18] = molecular target: Gal(b1-3)[Neu5Ac(a2-6)]GlcNAc(b1-4)Gal(b1-4)Glc
# Procedure, shortened: as §1
# Gal(b1-4)Glc6S = molecular target: Gal(b1-4)Glc6S
# Procedure, shortened: as §1
# [19] = molecular target: Gal(b1-4)GlcNAc(b1-2)Man(a1-3)[Gal(b1-4)GlcNAc(b1-2)Man(a1-6)][Gal(b1-4)GlcNAc(b1-4)]Man(b1-4)GlcNAc(b1-4)[Fuc(a1-6)]GlcNAc
# Procedure, shortened: as §1
# [20] = molecular target: Gal(b1-4)GlcNAc(b1-3)Gal(b1-4)GlcNAc(b1-2)[Gal(b1-4)GlcNAc(b1-3)Gal(b1-4)GlcNAc(b1-6)]Man(a1-6)[Gal(b1-4)GlcNAc(b1-3)Gal(b1-4)GlcNAc(b1-2)Man(a1-3)]Man(b1-4)GlcNAc(b1-4)[Fuc(a1-6)]GlcNAc
# Procedure, shortened: as §1
# [21] = molecular target: Gal(b1-4)GlcNAc(b1-3)Gal(b1-4)GlcNAc(b1-3)Gal(b1-4)GlcNAc(b1-3)Gal(b1-4)GlcNAc(b1-3)Gal(b1-4)GlcNAc(b1-2)[Gal(b1-4)GlcNAc(b1-3)Gal(b1-4)GlcNAc(b1-3)Gal(b1-4)GlcNAc(b1-3)Gal(b1-4)GlcNAc(b1-3)Gal(b1-4)GlcNAc(b1-6)]Man(a1-6)[Gal(b1-4)GlcNAc(b1-3)Gal(b1-4)GlcNAc(b1-3)Gal(b1-4)GlcNAc(b1-3)Gal(b1-4)GlcNAc(b1-3)Gal(b1-4)GlcNAc(b1-2)Man(a1-3)]Man(b1-4)GlcNAc(b1-4)[Fuc(a1-6)]GlcNAc
# Procedure, shortened: as §1
# Gal4S6S(b1-4)GlcNAc = molecular target: Gal4S6S(b1-4)GlcNAc
# Procedure, shortened: as §1
# [22] = molecular target: GalNAc(a1-3)GalNAc(b1-3)Gal(a1-4)Gal(b1-4)GlcNAc
# Procedure, shortened: as §1
# [23] = molecular target: GalNAc(b1-4)GlcNAc(b1-2)Man(a1-3)[GalNAc(b1-4)GlcNAc(b1-2)Man(a1-6)]Man(b1-4)GlcNAc(b1-4)GlcNAc
# Procedure, shortened: as §1
binder,measurement,setting,value
B1,glycan array binding signal (z-score),[1],-0.691
same,glycan array binding signal (z-score),[2],-0.772
same,glycan array binding signal (z-score),[3],-1.91
same,glycan array binding signal (z-score),Fuc(a1-2)Gal(b1-4)Glc6S,2.67
same,glycan array binding signal (z-score),[4],2.13
same,glycan array binding signal (z-score),[5],-0.492
same,glycan array binding signal (z-score),[6],0.254
same,glycan array binding signal (z-score),[7],3.25
same,glycan array binding signal (z-score),[8],0.512
same,glycan array binding signal (z-score),[9],1.94
same,glycan array binding signal (z-score),[10],0.38
same,glycan array binding signal (z-score),[11],0.721
same,glycan array binding signal (z-score),[12],-0.68
same,glycan array binding signal (z-score),[13],1.04
same,glycan array binding signal (z-score),[14],-0.317
same,glycan array binding signal (z-score),Gal(a1-4)Gal(b1-4)Glc,3.04
same,glycan array binding signal (z-score),Gal(a1-4)GlcNAc,0.386
same,glycan array binding signal (z-score),Gal(a1-6)Glc,-1.58
same,glycan array binding signal (z-score),[15],2.86
same,glycan array binding signal (z-score),Gal(b1-3)GlcNAc,-0.186
same,glycan array binding signal (z-score),[16],-0.618
same,glycan array binding signal (z-score),[17],1.63
same,glycan array binding signal (z-score),[18],-0.885
same,glycan array binding signal (z-score),Gal(b1-4)Glc6S,0.592
same,glycan array binding signal (z-score),[19],-0.393
same,glycan array binding signal (z-score),[20],2.56
same,glycan array binding signal (z-score),[21],4.04
same,glycan array binding signal (z-score),Gal4S6S(b1-4)GlcNAc,0.198
same,glycan array binding signal (z-score),[22],0.706
same,glycan array binding signal (z-score),[23],-1.23
